# Values joined by “and” are separate entries in the source; they are usually repeats but may differ in a detail not shown here. Identical values can stand only once. Active and inactive are the calls of the source.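 The calls were made as follows, unless noted: active = normalized viability below 100% at a tested concentration; inactive = the rest.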
# Legend:
# [1] = hESC survival regulators, cell-based (AID 493140; call rule not given here;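 also: cells exposed to compounds for four days before counting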); details: human embryonic stem cell survival screen; stronger effect = higher value
# [2] = biological target: 6-phosphogluconate dehydrogenase, decarboxylating (Homo sapiens) (UniProt P52209); test: 6PGD enzyme inhibitors, primary screen, biochemical, human, recombinant enzyme, NADPH absorbance (AID 1159550;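 active = at least 20% inhibition of 6-phosphogluconate dehydrogenase activity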); details: recombinant 6PGD, NADPH absorbance 341 nm; at 10 µM; stronger effect = higher value
# 6-phosphogluconate dehydrogenase, decarboxylating (Homo sapiens), sequence (P52209 whole entry, looked up): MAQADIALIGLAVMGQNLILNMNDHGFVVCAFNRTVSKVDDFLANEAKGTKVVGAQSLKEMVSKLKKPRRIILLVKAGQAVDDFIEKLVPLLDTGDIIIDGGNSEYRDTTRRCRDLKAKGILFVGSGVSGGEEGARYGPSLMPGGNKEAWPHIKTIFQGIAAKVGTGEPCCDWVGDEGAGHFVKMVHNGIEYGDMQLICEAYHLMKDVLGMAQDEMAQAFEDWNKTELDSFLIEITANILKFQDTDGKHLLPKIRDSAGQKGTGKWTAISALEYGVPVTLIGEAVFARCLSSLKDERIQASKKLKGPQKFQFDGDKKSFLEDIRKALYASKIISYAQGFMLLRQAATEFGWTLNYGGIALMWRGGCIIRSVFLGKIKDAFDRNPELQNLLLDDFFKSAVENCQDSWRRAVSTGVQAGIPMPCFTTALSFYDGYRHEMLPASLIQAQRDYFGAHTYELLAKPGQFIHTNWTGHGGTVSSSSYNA
# [3] = differential killing of epithelial or mesenchymal cells, primary screen, imaging, PC-3E GFP, TEM4-18 mCherry, co-culture (AID 1345086;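 active = compounds killing one labelled cell type while sparing the other, by normalised counts and ratio limits, not self-fluorescent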;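 as to all read-outs here: cells exposed to compound for 72 h before imaging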;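 as to red/green cell ratio (normalised): normalised mesenchymal count divided by normalised epithelial count so high means epithelial killing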); details: imaging cell counts, at 1 µM; for red/green cell ratio (normalised): actives lie on both sides, counts scaled to control wells, 1 = unselective
# [4] = survival rescue of mitochondrial mutant cells in low glucose, primary screen, MELAS cybrids, Rieske KO mouse fibroblasts, CellTiter-Glo (AID 1508586;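 active = mean z-score across replicates of 1.96 or higher in either the MELAS or the Rieske mutant cell line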;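 also: z relative to plate mean and SD of compound and empty wells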)
# [5] = biological target: NAD(+) hydrolase SARM1 (Homo sapiens) (UniProt Q6SZW1); test: SARM1 TIR NADase inhibitors, cell lysate, NAD-Glo luminescence (AID 1508614;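 active = compound whose remaining NAD level is above about 45 nM, limit read from the data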;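 also: higher remaining NAD means stronger inhibition of SARM1 NADase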); details: SAM-TIR HEK293T lysate NADase, at 1 µM, stronger effect = higher value
# NAD(+) hydrolase SARM1 (Homo sapiens), sequence (Q6SZW1 whole entry, looked up, the tested form may be a part): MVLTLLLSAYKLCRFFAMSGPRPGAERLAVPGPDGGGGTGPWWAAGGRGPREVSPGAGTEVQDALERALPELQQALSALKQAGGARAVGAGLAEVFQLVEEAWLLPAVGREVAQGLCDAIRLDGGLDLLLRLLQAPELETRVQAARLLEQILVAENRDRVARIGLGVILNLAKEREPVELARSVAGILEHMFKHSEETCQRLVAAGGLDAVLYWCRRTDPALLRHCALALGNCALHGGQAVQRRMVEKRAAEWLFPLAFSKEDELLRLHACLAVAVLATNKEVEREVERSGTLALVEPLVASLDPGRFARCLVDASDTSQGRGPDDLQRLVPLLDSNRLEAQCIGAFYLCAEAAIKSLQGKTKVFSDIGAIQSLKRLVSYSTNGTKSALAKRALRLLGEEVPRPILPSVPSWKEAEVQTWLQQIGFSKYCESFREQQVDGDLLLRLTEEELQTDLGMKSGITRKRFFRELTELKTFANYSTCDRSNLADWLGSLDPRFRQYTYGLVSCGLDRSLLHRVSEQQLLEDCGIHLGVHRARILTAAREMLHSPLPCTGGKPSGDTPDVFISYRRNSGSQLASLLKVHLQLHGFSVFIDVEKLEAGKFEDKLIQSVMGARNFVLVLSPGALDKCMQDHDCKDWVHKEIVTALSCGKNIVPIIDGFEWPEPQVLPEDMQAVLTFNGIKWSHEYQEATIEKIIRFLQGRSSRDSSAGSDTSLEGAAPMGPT
# [6] = biological target: Mitogen-activated protein kinase 7 (Homo sapiens) (UniProt Q13164); test: ERK5 transactivation activators in reporter cells, primary screen, cell-based, HTS (AID 1508626;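 active = luciferase signal above three times the same-plate solvent-only control wells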;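 also: luciferase driven by Gal4-ERK5 fusion binding five Gal4 sites before minimal TATA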); details: HeLa Gal4-ERK5 transactivation, 18 h, at 5 µM, stronger effect = higher value
# Mitogen-activated protein kinase 7 (Homo sapiens), sequence (Q13164 whole entry, looked up, the tested form may be a part): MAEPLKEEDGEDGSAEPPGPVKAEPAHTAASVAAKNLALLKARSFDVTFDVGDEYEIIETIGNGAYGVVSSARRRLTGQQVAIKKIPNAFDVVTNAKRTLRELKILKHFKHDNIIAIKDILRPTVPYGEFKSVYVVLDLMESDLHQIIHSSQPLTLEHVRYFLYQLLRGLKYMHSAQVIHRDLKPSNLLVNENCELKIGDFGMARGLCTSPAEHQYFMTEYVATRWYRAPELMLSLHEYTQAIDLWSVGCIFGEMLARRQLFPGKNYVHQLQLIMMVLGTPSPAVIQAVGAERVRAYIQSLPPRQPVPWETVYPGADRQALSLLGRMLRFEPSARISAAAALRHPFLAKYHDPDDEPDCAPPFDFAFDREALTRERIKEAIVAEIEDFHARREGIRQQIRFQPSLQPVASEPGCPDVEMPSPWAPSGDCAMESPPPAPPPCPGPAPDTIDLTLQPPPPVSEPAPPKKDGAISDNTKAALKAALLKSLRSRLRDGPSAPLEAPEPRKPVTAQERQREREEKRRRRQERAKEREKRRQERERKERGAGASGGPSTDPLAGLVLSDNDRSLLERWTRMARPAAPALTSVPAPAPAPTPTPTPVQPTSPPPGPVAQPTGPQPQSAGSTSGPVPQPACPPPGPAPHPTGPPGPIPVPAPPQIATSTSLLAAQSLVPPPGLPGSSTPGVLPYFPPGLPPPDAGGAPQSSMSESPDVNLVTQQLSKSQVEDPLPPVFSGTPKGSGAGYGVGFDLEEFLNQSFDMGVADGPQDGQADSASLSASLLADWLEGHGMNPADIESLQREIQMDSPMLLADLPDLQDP
# [7] = viability rescue of complex I mutant cybrids, primary screen, cell-based, galactose medium, ATP luminescence (AID 1645843;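 active = z-score of at least 1.8 in each of two replicates, scored against plate mean and spread of sample wells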;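 also: positive z means more ATP and so rescue of galactose-driven cybrid death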); details: complex I mutant cybrid cells, 72 h, stronger effect = higher value
# [8] = ovarian cancer cell viability with rucaparib, profiling panel, oncology-focused library, rucaparib conditional (AID 1508598); details: patient-derived ovarian cancer cells, CellTiter-Glo viability, 144 h, stronger effect = lower value
# [9] = liver-stage malaria parasite growth inhibition, primary screen, cell-based, HepG2, luciferase luminescence, HepG2 viability (AID 624349; in the data active = parasite load remaining mostly below about 12%, no sharp cut-off; inactive = mostly above about 10%;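 also: 100% = mean of DMSO negative control wells on the same plate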); details: P. berghei liver stage in HepG2, luciferase luminescence, concentration not given here; parasite load remaining: stronger effect = lower value; viability: measured here: HepG2 viability without parasites
# [10] = measured here: epithelial PC-3E GFP cell survival
# [11] = measured here: mesenchymal TEM4-18 mCherry cell survival
# [12] = MELAS cybrid survival, CellTiter-Glo 48 h, stronger effect = higher value
# [13] = Rieske KO mouse fibroblast survival, CellTiter-Glo 72 h
compound,measurement,setting,value
COc1cc(CNC(=O)CCCC/C=C/C(C)C)ccc1O,survival,[1],2.67 (inactive)
same,inhibition,[2],18.7% (inactive)
same,red/green cell ratio (normalised),[3],0.88 (inactive)
same,normalised cell number,[3]; [10],1.14
same,normalised cell number,[3]; [11],1
same,z-score,[4]; [12],-0.437 (inactive)
same,z-score,[4]; [13],-0.16
same,remaining NAD,[5],10 nM (inactive)
same,luciferase signal,[6],32 AU (inactive)
same,z-score,[7],0.07 (inactive) and 0.225 (inactive)
O=C(/C=C/C(=O)Oc1ccccc1C(=O)O)Oc1ccccc1C(=O)O,inhibition,[2],-15.7% (inactive)
same,red/green cell ratio (normalised),[3],1.09 (inactive)
same,normalised cell number,[3]; [10],1.17
same,normalised cell number,[3]; [11],1.27
COc1cc(OC)c2c(=O)c(-c3ccccc3)c(C)oc2c1OC,inhibition,[2],-9.49% (inactive)
same,red/green cell ratio (normalised),[3],1.02 (inactive)
same,normalised cell number,[3]; [10],1.09
same,normalised cell number,[3]; [11],1.11
CC/C(=C(\c1ccccc1)c1ccc(OCCN(C)C)cc1)c1ccccc1,survival,[1],6.5 (inactive)
same,inhibition,[2],1.2% (inactive)
same,red/green cell ratio (normalised),[3],1.09 (inactive)
same,normalised cell number,[3]; [10],0.93
same,normalised cell number,[3]; [11],1.01
same,z-score,[4]; [12],-0.656 (inactive) and -1.22 (inactive)
same,z-score,[4]; [13],0.287 and -0.548
same,viability,"[8]; at 0.000305 µM, OCI-C5x cells, with rucaparib 10 µM, 100% = cells with rucaparib alone",93.5% (active)
same,viability,"[8]; at 0.000305 µM, OCI-C5x cells, without rucaparib",95.2% (active)
same,viability,"[8]; at 0.000305 µM, OCI-P5x cells, with rucaparib 20 µM, 100% = cells with rucaparib alone",89.3% (active)
same,viability,"[8]; at 0.000305 µM, OCI-P5x cells, without rucaparib",83.7% (active)
same,viability,"[8]; at 0.00122 µM, OCI-C5x cells, with rucaparib 10 µM, 100% = cells with rucaparib alone",109% (inactive)
same,viability,"[8]; at 0.00122 µM, OCI-C5x cells, without rucaparib",97.1% (active)
same,viability,"[8]; at 0.00122 µM, OCI-P5x cells, with rucaparib 20 µM, 100% = cells with rucaparib alone",92.3% (active)
same,viability,"[8]; at 0.00122 µM, OCI-P5x cells, without rucaparib",91.4% (active)
same,viability,"[8]; at 0.00488 µM, OCI-C5x cells, with rucaparib 10 µM, 100% = cells with rucaparib alone",103% (inactive)
same,viability,"[8]; at 0.00488 µM, OCI-C5x cells, without rucaparib",93.8% (active)
same,viability,"[8]; at 0.00488 µM, OCI-P5x cells, with rucaparib 20 µM, 100% = cells with rucaparib alone",101% (inactive)
same,viability,"[8]; at 0.00488 µM, OCI-P5x cells, without rucaparib",97.9% (active)
same,viability,"[8]; at 0.0195 µM, OCI-C5x cells, with rucaparib 10 µM, 100% = cells with rucaparib alone",107% (inactive)
same,viability,"[8]; at 0.0195 µM, OCI-C5x cells, without rucaparib",97.1% (active)
same,viability,"[8]; at 0.0195 µM, OCI-P5x cells, with rucaparib 20 µM, 100% = cells with rucaparib alone",89.8% (active)
same,viability,"[8]; at 0.0195 µM, OCI-P5x cells, without rucaparib",99.8% (active)
same,viability,"[8]; at 0.0781 µM, OCI-C5x cells, with rucaparib 10 µM, 100% = cells with rucaparib alone",99.2% (active)
same,viability,"[8]; at 0.0781 µM, OCI-C5x cells, without rucaparib",92.3% (active)
same,viability,"[8]; at 0.0781 µM, OCI-P5x cells, with rucaparib 20 µM, 100% = cells with rucaparib alone",97% (active)
same,viability,"[8]; at 0.0781 µM, OCI-P5x cells, without rucaparib",99.7% (active)
same,viability,"[8]; at 0.313 µM, OCI-C5x cells, with rucaparib 10 µM, 100% = cells with rucaparib alone",110% (inactive)
same,viability,"[8]; at 0.313 µM, OCI-C5x cells, without rucaparib",95.3% (active)
same,viability,"[8]; at 0.313 µM, OCI-P5x cells, with rucaparib 20 µM, 100% = cells with rucaparib alone",97.5% (active)
same,viability,"[8]; at 0.313 µM, OCI-P5x cells, without rucaparib",102% (inactive)
same,viability,"[8]; at 1.25 µM, OCI-C5x cells, with rucaparib 10 µM, 100% = cells with rucaparib alone",98.2% (active)
same,viability,"[8]; at 1.25 µM, OCI-C5x cells, without rucaparib",100% (inactive)
same,viability,"[8]; at 1.25 µM, OCI-P5x cells, with rucaparib 20 µM, 100% = cells with rucaparib alone",100% (inactive)
same,viability,"[8]; at 1.25 µM, OCI-P5x cells, without rucaparib",106% (inactive)
same,viability,"[8]; at 5 µM, OCI-C5x cells, with rucaparib 10 µM, 100% = cells with rucaparib alone",95.5% (active)
same,viability,"[8]; at 5 µM, OCI-C5x cells, without rucaparib",100% (active)
same,viability,"[8]; at 5 µM, OCI-P5x cells, with rucaparib 20 µM, 100% = cells with rucaparib alone",97.5% (active)
same,viability,"[8]; at 5 µM, OCI-P5x cells, without rucaparib",101% (inactive)
same,remaining NAD,[5],10 nM (inactive)
same,luciferase signal,[6],84 AU (inactive)
C=C1C2=CC(=O)O[C@@H](c3ccoc3)[C@]2(C)CCC1[C@@]1(C)C=CC(=O)C(C)(C)[C@@H]1CC(=O)OC (some centres undefined),inhibition,[2],1.03% (inactive)
same,red/green cell ratio (normalised),[3],1.06 (inactive)
same,normalised cell number,[3]; [10],1.13
same,normalised cell number,[3]; [11],1.2
NCCc1cnc[nH]1,parasite load remaining,[9],99.6% (inactive) and 68.2% (inactive)
same,viability,[9],74.2% and 99%
same,inhibition,[2],11.6% (inactive)
same,red/green cell ratio (normalised),[3],1.19 (inactive)
same,normalised cell number,[3]; [10],0.99
same,normalised cell number,[3]; [11],1.18
same,z-score,[4]; [12],1.03 (inactive) and -0.124 (inactive) and -0.135 (inactive)
same,z-score,[4]; [13],-0.434 and -0.222 and -0.159
same,remaining NAD,[5],10 nM (inactive)
same,luciferase signal,[6],68 AU (inactive)
same,z-score,[7],0.205 (inactive) and 0.305 (inactive) and 0.49 (inactive)
